Assay results from PubChem BioAssay (NCATS).
Inconclusive results are not listed. Where a call stands in place of a potency, no number is given. Calls of active or inactive are those of the source. Calls come from the whole dose curve; as a rule, active = well fitted cell-killing curve with a large enough effect; inconclusive = small, poorly fitted or top-dose-only effect; inactive = flat fitted curve, though single readings scatter.

Test: qHTS of pediatric cancer cell lines to identify multiple opportunities for drug repurposing: Primary screen for BT-12 cells (AID 1347101); note: nearly all actives have a fitted effect of over 25% in size
Conditions: BT-12 viability, CellTiter-Glo luminescence, 48 h; series mostly up to 57.3 µM
Source text: Drug repurposing or repositioning has been offered as a strategy for drug development in oncology programs. This approach has special potential for childhood cancers and other rare or orphan diseases, where the expected return on new drug development has been a disincentive to pharmaceuticals.
In this project we exploit the poly-pharmacology of drugs to discover new indications via phenotypic screening of a panel of 19 well-characterized cell lines derived from solid tumors seen in children and adolescents. The goal is to identify approved drugs with previously unrecognized anticancer properties that has the potential to reveal new mechanisms and biological processes involved in carcinogenesis or drug resistance. We employed a titration-based paradigm (quantitative high-throughput screening or qHTS), where all compounds were tested at multiple concentrations for their effect on cell viability. Concentration-response curves (CRCs) were derived directly from the primary screen, and both potency and efficacy values were used to identify compounds with robust bioactivity profiles. We screened the NIH Chemical Genomics Center (NCGC) Pharmaceutical Collection (NPC) and Mechanism Interrogation Plate (MIPE) small molecule collections of approved and investigational compounds against these cell lines; and measured metabolically active cells after 48 hours of compound treatment as a proxy for cell viability.
Assay Submitter: Nathalia J. Martinez, National Center for Advancing Translational Sciences, National Institutes of Health, Rockville, MD, USA; email: natalia.martinez@nih.gov
[1] Shen, M et al. Quantitative high-throughput phenotypic screening of pediatric cancer cell lines identifies multiple opportunities for drug repurposing. Oncotarget 2017 Dec 19;9(4):4758-4772. PMID 29435139.
The cells were obtained from University of North Carolina (UNC), Pediatric Preclinical Testing Program (PPT), and Coriell Institute (CI).
qHTS cell viability assay:
Cells were assayed in growth media at a density of 500-1,000 cells/well. Five microliters of cells were dispensed into 1,536-well, white, solid-bottom, TC-treated plates (Greiner Bio One) using a multidrop dispenser and incubated at 37 degrees C, 5% CO2, under a humidified atmosphere for 5 hours. Twenty-three nanoliters of compounds and controls (neutral control DMSO or positive control bortezomib at final concentration of 2.3 µM) were subsequently transferred by Kalypsys pintool. For primary screens, the MIPE collection was tested at 11-point dilutions (final concentrations range from 0.78 nM to 46 µM) and the NPC collection at 8-point dilutions (final concentrations range from 0.59 nM to 46 µM). Compounds tested in follow-up screens were assayed at 11-point dilutions. Cells were incubated for 48 hours, followed by addition of 3 µL of CellTiter-Glo (Promega). After a 15 min incubation at room temperature, samples were analyzed for luminescence intensity using a ViewLux High-throughput CCD imager equipped with clear filters.
Potency is the fitted concentration of half-maximal effect.

Row | SMILES | Potency
1 | NS(=O)(=O)c1ccc(Cl)c(S(N)(=O)=O)c1 | inactive
2 | CC(=O)OCC1=C(C(=O)O)N2C(=O)[C@@H](NC(=O)CSc3ccncc3)[C@H]2SC1 | inactive
3 | NCCNC(=O)c1ccc(Cl)cn1 | inactive
4 | CCN(CC)CCNC(=O)c1cc(Br)c(N)cc1OC | inactive
5 | COc1ccc(CN(CCN(C)C)c2ncccn2)cc1 | inactive
6 | CN(C)CCOC(c1ccc(Cl)cc1)c1ccccn1 (stereo not given) | inactive
7 | C[C@@H](O)[C@H]1C(=O)N2C(C(=O)O)=C([C@H]3CCCO3)S[C@H]12 | inactive
8 | Nc1nc(N)c(-c2ccccc2)s1 | inactive
9 | CCCCN=C(N)N=C(N)N | inactive
10 | Cc1nc(-c2ccc(Cl)cc2)oc1COC(C)(C)C(=O)O | inactive
11 | Cc1ccc(-c2ncc(Cl)cc2-c2ccc(S(C)(=O)=O)cc2)cn1 | inactive
12 | C=C[C@@]1(C)CC(=O)[C@]2(O)[C@@]3(C)[C@@H](O)CCC(C)(C)[C@@H]3[C@H](O)[C@H](OC(C)=O)[C@@]2(C)O1 | inactive
13 | CCN1CCCC(OC(=O)C(c2ccccc2)c2ccccc2)C1 (stereo not given) | inactive
14 | C[C@H]1O[C@@H](O[C@H]2CC[C@@]3(C)[C@H](CC[C@@H]4[C@@H]3C[C@@H](O)[C@]3(C)[C@@H](C5=CC(=O)OC5)CC[C@]43O)C2)C[C@H](O)[C@@H]1O[C@H]1C[C@H](O)[C@H](O[C@H]2C[C@H](O)[C@H](O[C@@H]3O[C@H](CO)[C@@H](O)[C@H](O)[C@H]3O)[C@@H](C)O2)[C@@H](C)O1 | 0.309 µM (active)
15 | COc1cc(NS(=O)(=O)c2ccc(N)cc2)ncn1 | inactive
16 | FC(F)(F)C(F)(F)C(F)(F)C(F)(F)C(F)(F)C(F)(F)C(F)(F)C(F)(F)Br | inactive
17 | CC(=O)Nc1ccc(CC(=O)O)cc1 | inactive
18 | O=C1C(O)=C(O)C(=O)C(O)=C1O | inactive
19 | CC(=O)Oc1ccc(C)cc1 | inactive
20 | Cc1cc2c(OCC(CNC(C)(C)C)OC(=O)c3ccccc3)cccc2[nH]1 (stereo not given) | inactive

Row | SMILES | Potency
21 | CC(C)(C)CC(C)(C)c1ccc(O)c(-n2nc3ccccc3n2)c1 | inactive
22 | CCOC(=O)[C@H](CCc1ccccc1)N[C@@H](C)C(=O)N1[C@H](C(=O)O)C[C@@H]2CCC[C@@H]21 | inactive
23 | NS(=O)(=O)c1cc2c(cc1Cl)NC(CC1CCCC1)NS2(=O)=O (stereo not given) | inactive
24 | O=C(N/N=C/c1ccc([N+](=O)[O-])o1)c1ccc(O)cc1 | 13.8 µM (active)
25 | CC(=C(CCOC(=O)C(C)C)SSC(CCOC(=O)C(C)C)=C(C)N(C=O)Cc1cnc(C)nc1N)N(C=O)Cc1cnc(C)nc1N | inactive
26 | CCOCCn1c(N2CCCN(C)CC2)nc2ccccc21 | inactive
27 | Cc1cccc(C)c1NC(=O)CN1CCCCCC1 | inactive
28 | O=C1C(CCS(=O)c2ccccc2)C(=O)N(c2ccccc2)N1c1ccccc1 (stereo not given) | inactive
29 | CCOC(=O)C(C#N)=C(c1ccccc1)c1ccccc1 | inactive
30 | CC(=O)Nc1ncc([N+](=O)[O-])s1 | inactive
31 | CCN1CCN(C(=O)N[C@@H](C(=O)N[C@@H]2C(=O)N3C(C(=O)O)=C(CSc4nnnn4C)CS[C@H]23)c2ccc(O)cc2)C(=O)C1=O | inactive
32 | Cc1cc(NS(=O)(=O)c2ccc(N)cc2)nc(C)n1 | inactive
33 | Cc1ccc(S(=O)(=O)NC(=O)NC2CCCC2)cc1 | inactive
34 | CN1CCC[C@@H]1CCO[C@](C)(c1ccccc1)c1ccc(Cl)cc1 | 27.6 µM (active)
35 | CCN(CC)CCOC(=O)C1(c2ccccc2)CCCC1 | inactive
36 | CCNC(=O)NCc1cccc(Cl)c1 | inactive
37 | O=C(O)CCNC(=O)c1ccccc1 | inactive
38 | O=C(O)c1ccc(S(=O)(=O)N(Cl)Cl)cc1 | inactive
39 | O=C(Nc1ccc([N+](=O)[O-])cc1)Nc1ccc([N+](=O)[O-])cc1 | inactive
40 | CN1CCN(c2cc3c(cc2F)c(=O)c(C(=O)O)cn3-c2ccc(F)cc2)CC1 | inactive
